# From ChEMBL document CHEMBL3988442, “University of Dundee, Small-Polar-MMV Screening Library” (2021)
# About 960 (1.5%) of roughly 66,000 compounds showed an effect of 50% or more. Only a selection was taken, and strong results are over-represented in it overall.
# Tested on: Trypanosoma brucei
# Experiment: Trypanosoma brucei 72 hour study
# Assay type: functional, organism-based
# Set-up: scale not given: in the data most compounds retested in dose-response had high values
structure (smiles),measurement,setting,value
CN(C)CCN1C(=O)CCC12CCCN(C(=O)C1CC=CC1)CC2.O=C(O)C(F)(F)F (stereo not given),Percent Effect,"30.3 µM, […]",14.28%
COc1ccc(OCC2CCCN(c3nc(CO)cs3)C2)cc1 (stereo not given),Percent Effect,"30 µM, 30.03 µM",85.11%
OCc1csc(N2CCCC(COc3cccc(F)c3)C2)n1 (stereo not given),Percent Effect,"30 µM, 30.03 µM",-13.56%
Cc1ccc(OCC2CCCN(c3nc(CO)cs3)C2)cc1 (stereo not given),Percent Effect,"30 µM, 30.03 µM",49.4%
Cc1nc2cc(-c3nccn3C)nn2c(N2CCCC(O)C2)c1C.Cl (stereo not given),Percent Effect,"30.3 µM, […]",-11.86%
Cc1nc2cc(-c3nccn3C)nn2c(N2CCCC(CO)C2)c1C (stereo not given),Percent Effect,"30.3 µM, […]",21.68%
CCc1c(C)nc2cc(-c3nccn3C)nn2c1N1CCCC(CO)C1 (stereo not given),Percent Effect,"30.3 µM, […]",50.14%
Cc1ccc(CN2CCOC3(COCCN(CCN(C)C)C3)C2)o1.O=C(O)C(F)(F)F.O=C(O)C(F)(F)F.O=C(O)C(F)(F)F (stereo not given),Percent Effect,"30 µM, 30.03 µM",20.44%
OC(CNC1CCSCC1)c1cccc(OCc2ccccc2)c1 (stereo not given),Percent Effect,"30 µM, 30.03 µM",-20.69%
OC(CNC1CCOCC1)c1cccc(OCc2ccccc2)c1 (stereo not given),Percent Effect,"30 µM, 30.03 µM",-36.97%
CN1CCC(NCC(O)c2cccc(OCc3ccccc3)c2)CC1 (stereo not given),Percent Effect,"30 µM, 30.03 µM",101.3%
Cl.c1cc(NCc2ccncc2)nc(C2CCCN2)c1 (stereo not given),Percent Effect,"30.3 µM, […]",7.613%
CC(C)(C)c1ccc(-n2ncc3c2CCCC3N)cc1 (stereo not given),Percent Effect,"30 µM, 30.03 µM",97.82%
Cc1cc(C)cc(-n2ncc3c2CCCC3N)c1 (stereo not given),Percent Effect,"30 µM, 30.03 µM",-36.85%
Cc1ccc(-n2ncc3c2CCCC3N)cc1C (stereo not given),Percent Effect,"30 µM, 30.03 µM",-37.31%
CN(C)C(=O)C1CCN(C2CCN(CC3CC3)CC2)CC1.O=C(O)C(F)(F)F.O=C(O)C(F)(F)F,Percent Effect,"30.3 µM, […]",-10.13%
CCc1nc(C2CCCN2C(=O)c2ccc3c(c2)nnn3C)no1 (stereo not given),Percent Effect,10 µM,-25.38%
same,Percent Effect,"30.3 µM, […]",-22.91%
c1ccc(-c2nc(CN3CCCC3Cn3cncn3)no2)cc1 (stereo not given),Percent Effect,"30.3 µM, […]",6.98%
N#Cc1cc(Cl)ccc1N1CCN(C(=O)C2CCC2)CC1,Percent Effect,"30.3 µM, […]",81.04%
CC1CCN(C(=O)C2CCN(c3ccc(Cl)cc3C#N)CC2)CC1,Percent Effect,"30.3 µM, […]",28.97%
CCN(CC)C(=O)C1CCN(c2ccc(Cl)cc2C#N)CC1,Percent Effect,"30.3 µM, […]",-5.722%
O=C(O)C(F)(F)F.O=C(c1cccnc1)N1CCC2(CC1)COCCN(c1ncccn1)C2,Percent Effect,"30 µM, 30.03 µM",-13.17%
COc1ccc(N2Cc3nc(N)ncc3C2=O)cc1Cl,Percent Effect,"30 µM, 30.03 µM",-4.562%
Cc1cc(S(=O)(=O)NCC(C)(C)N)c(F)cc1F.Cl,Percent Effect,"30 µM, 30.03 µM",-16.3%
CC(C)CNc1nc2c(cc1C(=O)NCC1CC1)CCNCC2,Percent Effect,"30 µM, 30.03 µM",100.1%
CC(C)Nc1nc2c(cc1C(=O)NCC1CC1)CCNCC2.O=C(O)C(F)(F)F.O=C(O)C(F)(F)F,Percent Effect,"30 µM, 30.03 µM",-26.83%
CNC(=O)c1cc2c(nc1NCC1CC1)CCNCC2,Percent Effect,"30 µM, 30.03 µM",-38.29%
O=C(O)C(F)(F)F.O=C1CCCN1Cc1nnc2n1CCN(Cc1ccccn1)CC2,Percent Effect,"30.3 µM, […]",-8.188%
Cc1cc(C[C@@H]2CCC[C@H]2NCc2c[nH]nc2-c2ccccc2)on1.O=C(O)CC(O)(CC(=O)O)C(=O)O,Percent Effect,"30.3 µM, […]",19.9%
CNC(=O)c1cc2c(nc1NCC(C)C)CCN(C)CC2.O=C(O)C(F)(F)F.O=C(O)C(F)(F)F,Percent Effect,"30.3 µM, […]",-104.3%
CNC(=O)c1cc2c(nc1NCC(C)C)CCN(c1ccncn1)CC2.O=C(O)C(F)(F)F,Percent Effect,"30 µM, 30.03 µM",-20.72%
CNC(=O)c1cc2c(nc1NCC(C)C)CCN(c1ncccn1)CC2.O=C(O)C(F)(F)F,Percent Effect,"30.3 µM, […]",98.85%
O=C(CSc1ccc(F)c(F)c1)NS(=O)(=O)c1ccc2c(c1)OCCO2,Percent Effect,"30 µM, 30.03 µM",-8.026%
O=C(CSc1ccc2c(c1)OCCO2)NS(=O)(=O)c1ccccc1F,Percent Effect,"30 µM, 30.03 µM",-24.23%
O=C(CSc1ccc2c(c1)OCCO2)NS(=O)(=O)c1cc(F)ccc1F,Percent Effect,"30 µM, 30.03 µM",61.54%
CN1C(=O)CC(c2ccccc2)C12CCN(CC1CCOCC1)CC2.O=C(O)C(F)(F)F (stereo not given),Percent Effect,"30.3 µM, […]",-3.358%
O=C(O)C(F)(F)F.O=C(O)C(F)(F)F.O=c1cc(Cn2cncn2)nc2n1CCCN(CCN1CCCC1)C2,Percent Effect,"30 µM, 30.03 µM",14.15%
COCCN1CCCn2c(nc(Cn3cncn3)cc2=O)C1.O=C(O)C(F)(F)F,Percent Effect,"30 µM, 30.03 µM",64.46%
O=C(O)C(F)(F)F.O=c1cc(Cn2cncn2)nc2n1CCCN(Cc1ccc(F)cc1)C2,Percent Effect,"30 µM, 30.03 µM",27.77%
O=C(O)C(F)(F)F.c1cnc(NCc2nnn3c2CN(CC2CC2)CCC3)nc1,Percent Effect,"30.3 µM, […]",-52.08%
Cc1nn(C)c(N(C)C)c1CNC1CCc2cc(F)ccc21.Cl (stereo not given),Percent Effect,10 µM,-39.72%
Cc1ccc(C(=O)N2CCc3ncc(Cn4cccn4)n3CC2)cn1,Percent Effect,"30.3 µM, […]",-7.438%
Cn1cccc1C(=O)N1CCc2ncc(Cn3cccn3)n2CC1,Percent Effect,"30 µM, 30.03 µM",59.24%
O=C(c1ccoc1)N1CCc2ncc(Cn3cccn3)n2CC1,Percent Effect,"30.3 µM, […]",-11.59%
CS(=O)(=O)NCc1cncc2c1CCN(C(=O)c1cccnc1)C2.Cl.Cl,Percent Effect,"30.3 µM, […]",-7.257%
COCC1CN(Cc2ccoc2)Cc2nnn(C)c21.O=C(O)C(F)(F)F (stereo not given),Percent Effect,"30 µM, 30.03 µM",-46.26%
CCc1c(C)nc2cc(C3CCN(Cc4cccnc4)C3)nn2c1O (stereo not given),Percent Effect,"30.3 µM, […]",7.415%
CCc1c(C)nc2cc(C3CCN(CCc4ccccc4)C3)nn2c1O (stereo not given),Percent Effect,"30.3 µM, […]",58.63%
CCc1c(C)nc2cc(C3CCN(Cc4cccc(F)c4)C3)nn2c1O (stereo not given),Percent Effect,"30.3 µM, […]",27.1%
